ADAM10 inh – human ADAM10 inhibitors, primary screen, biochemical, QFRET, HTS. AID 720582, 2013. inhibition, % at 7 µM. hit rate 0.62% among 370,000. Disintegrin and metalloproteinase domain-containing protein 10 (Homo sapiens), O14672. recombinant ADAM10, EDANS/DABCYL FRET peptide cleavage, 3 h;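 active = inhibition above a per-campaign cutoff equal to the mean of compounds falling between control-based bounds plus 3 SD, cut at about 20% in these data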;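 note: 0% = DMSO wells while the 100% control is not disclosed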
PLC-beta3 inh – human PLC-beta3 inhibitors, primary screen, biochemical, fluorescence | hit rate 0.18% among 370,000 | Purified PLC-beta3, fluorogenic substrate | AID 720704, 2013 | 1-phosphatidylinositol 4,5-bisphosphate phosphodiesterase beta-3 (Homo sapiens), Q01970 | inhibition, % at 12.2 µM; in the data active = inhibition above about 11%;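 note: 0% = median of compound wells on plate and 100% = full blocker control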
PLCg1 inh – PLC-gamma1 enzyme inhibitors, primary screen, biochemical, fluorescence, purified enzyme. inhibition, % at 12.2 µM. 1-phosphatidylinositol 4,5-bisphosphate phosphodiesterase gamma-1 (Homo sapiens), P19174. fluorogenic substrate. hit rate 0.84% among 370,000; in the data active = inhibition above about 9.5%
ADAM17 inh – ADAM17 inhibitors, primary screen, biochemical, QFRET; Disintegrin and metalloproteinase domain-containing protein 17 (Homo sapiens), P78536; recombinant ADAM17, EDANS/DABCYL FRET peptide cleavage; inhibition, % at 6.95 µM; hit rate 0.83% among 370,000; AID 720648, 2013;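 active = inhibition above the mean of compounds lying between control limits plus 3 SD, set per campaign, cut at about 8.5% in these data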;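 note: 0% = DMSO-only wells as the low control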
KLK7 zymogen act – proKLK7 zymogen activators, primary screen, biochemical, fluorescence intensity; hit rate 0.9% among 370,000; activation, % at 7 µM; purified proKLK7, EDANS-DABCYL substrate fluorescence; 100% is mature enzyme control, 0% vehicle; Kallikrein-7 (Homo sapiens), P49862;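 active = activation above the mean of all tested compounds plus 3 SD, computed per campaign excluding outliers beyond control limits, cut at about 13% in these data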
ADAM10 confirm – human ADAM10 inhibitors, confirmation, biochemical, QFRET, triplicate | hit rate 1% among 2,100 | inhibition, % at 6.95 µM | shares compounds with ADAM10 inh | ADAM10 QFRET peptide cleavage, EDANS fluorescence;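 active = inhibition above about 20% chosen separately for each screening run, limit read from the data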;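 note: 0% = DMSO wells and 100% = marimastat wells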
ADAM17 ctr – ADAM17 inhibitors, counter-screen for ADAM10 exosite inhibitor project, biochemical, QFRET, high throughput; AID 743214, 2013; shares compounds with ADAM10 inh; ADAM17 QFRET peptide cleavage, EDANS fluorescence; hit rate 0.5% among 2,100; inhibition, % at 6.95 µM;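 active = mean triplicate inhibition above the solvent-only control wells' mean plus 3 SD, cut at about 12% in these data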;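 note: 0% = DMSO wells and 100% = marimastat wells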
* = called active by the depositor; . = not tested or not shown. Compounds with a hit are over-represented: about 2.9% of the library has one in this group of screens.

SMILES | ADAM10 inh | PLC-beta3 inh | PLCg1 inh | ADAM17 inh | KLK7 zymogen act | ADAM10 confirm | ADAM17 ctr
Cc1ccc(Cn2cc(CN3[C@H](c4ccccc4)COc4cc(Br)ccc4S3(=O)=O)nn2)cc1 | 21* | 0 | -1 | 8 | -1 | 6 | 2
COc1ccc(C(=O)N/N=C/c2ccc(OC)c(COc3ccccc3)c2)cc1 | 71* | -9 | 2 | 1 | 1 | 12 | 4
NS(=O)(=O)c1ccc(CCNc2nn3c(-c4cccc(OC(F)(F)F)c4)cnc3s2)cc1 | 21* | 3 | 0 | 6 | 0 | 5 | 1
NC(=O)c1c(NC(=O)c2ccncc2)sc2c1CCCC2 | -3 | -36 | -31 | 1 | 0 | . | .
CSc1nnc(CSCc2ccc(Cl)cc2Cl)n1-c1ccccc1 | 23* | -4 | 2 | 5 | 0 | 0 | 0
O=C(/C=C/c1ccccc1)NC(NC(=S)Nc1cccc(O)c1)C(Cl)(Cl)Cl (stereo not drawn) | 21* | -5 | 2 | 6 | 0 | 8 | 2
CN(C)C=Nc1ncc2c3ccccc3n(CCN(C)C)c2c1C#N | -147 | -67 | -47 | -46 | 5 | . | .
COc1ccc(-c2noc(-c3ccccc3C(=O)Nc3cccc(OC)c3)n2)cc1 | 25* | -3 | 2 | 7 | 0 | 3 | 1
COC(=O)CN1C(=S)N(c2ccc(Cl)cc2)C(=O)C1CC(=O)Nc1ccc(F)cc1 (stereo not drawn) | 34* | 8 | 7 | 6 | 0 | 0 | 0
C=CCC[C@H](Cc1ccc(F)cc1)C(=O)OC[C@H]1CCCN1C(=O)[C@@H](CC=C)CC(=O)NCCO | -16 | 2 | 5 | -4 | 1 | . | .
COC(=O)[C@]12CCCCC=C1N(Cc1ccc3c(c1)OCO3)C(=O)[C@H](CC(=O)NCCCCc1ccccc1)C2 | 9 | -4 | -2 | 3 | 1 | . | .
O=C(NNC(=S)Nc1ccc(Br)cc1)c1ccc(N2CCOCC2)c([N+](=O)[O-])c1 | 21* | 0 | 2 | 5 | -1 | 1 | 0
CCCc1c(Cc2cccc(F)c2)ncn1CCc1ccccc1OC | 46* | 2 | 3 | -1 | 0 | 1 | 1
O=C(Nc1ccccc1)c1ccccc1Oc1ccc(C(F)(F)F)cc1[N+](=O)[O-] | 21* | 1 | 7 | -5 | 1 | 4 | 1
CC(C)c1ccc(C(C)NCCS(=O)(=O)c2ccc(Cl)cc2)cc1 (stereo not drawn) | 6 | -4 | 5 | 6 | 0 | . | .
CN1C(=O)C[C@@](C#N)(C(=O)N2CCOCC2)[C@H]1c1ccccc1 | 0 | 3 | 0 | -3 | 1 | . | .
O=S1(=O)c2c(cccc2N2CCC[C@@H]2CO)O[C@H]2CCN1C2 | 3 | 0 | 1 | -2 | 1 | . | .
COc1cc(NC(=O)C(OC(=O)CNC(=O)c2ccccc2)c2ccccc2)cc(C(F)(F)F)c1 (stereo not drawn) | 29* | 3 | 4 | 15* | . | 1 | 2
O=C(c1ccco1)c1cn(CC(=O)N2CCCCCC2)c2ccccc12 | -2 | -16 | -5 | -1 | 1 | . | .
O=S(=O)(c1cccc(C(F)(F)F)c1)N1CCC(O)(c2cccnc2)CC1 | 7 | 5 | -1 | 0 | 1 | . | .
COc1ccc(CNC(=O)[C@H](NC(=O)C2CCN(C(=O)[C@@H](N)CCSC)CC2)C(C)C)cc1 | 82* | 4 | 3 | -1 | 0 | -1 | 0
COC(=O)c1ccc(N2CCN(c3ccccc3)CC2)c(N)c1 | -3 | -13 | -8 | -3 | 0 | . | .
COc1ccc2nc(SCC(=O)Nc3ccc(S(=O)(=O)N4CCCC4)cc3)c(C#N)cc2c1 | 72* | -449 | -258 | -4 | -23 | 20* | 10
CCCn1nc([N+](=O)[O-])c(C(C#N)c2nc3ccccc3o2)c(Cl)c1=O (stereo not drawn) | 21* | 0 | 2 | 7 | 0 | 2 | 0
O=C(NCCN1C(=O)C2C3C=CC(C3)C2C1=O)c1cc(Cl)cc(Cl)c1 (stereo not drawn) | 2 | 3 | 1 | 1 | 0 | . | .
SMILES | ADAM10 inh | PLC-beta3 inh | PLCg1 inh | ADAM17 inh | KLK7 zymogen act | ADAM10 confirm | ADAM17 ctr
COc1ccc(C(CCOC(=O)Oc2ccccc2)c2cc(OC)cc(OC)c2)cc1 (stereo not drawn) | 15 | 1 | 3 | 7 | 0 | . | .
COc1cccc(/C=N/NC(=O)CSc2nnc(C)n2-c2ccccc2)c1O | 0 | -4 | -6 | 3 | -1 | . | .
CCOc1ccccc1NC(=S)N1C2CCC1CC(NC(=O)NC13CC4CC(CC(C4)C1)C3)C2 (stereo not drawn) | 33* | -1 | 6 | -6 | 0 | 1 | 0
O=S(=O)(c1cccc(C(F)(F)F)c1)N1CCN(C(=S)NCc2ccco2)CC1 | -3 | -2 | -1 | 2 | 0 | . | .
C=CCNC(=O)c1c(CSc2ccc(Cl)cc2)noc1C(=O)NCc1ccccc1 | 21* | -5 | 3 | 8 | 1 | 6 | 3
CCOC(=O)CCC(=O)Nc1cc(S(=O)(=O)N2CCOCC2)ccc1N1CCCCC1 | 22* | -5 | -2 | -1 | 0 | 0 | 0
COC(=O)c1cc2c(c3c4ccccc4n(S(=O)(=O)c4cccc(C)c4)c13)C(=O)N(C)C2 | -1 | -17 | -13 | 1 | 0 | . | .
CCOC(=O)c1ccc(NC(=O)c2ccc(NS(C)(=O)=O)cc2)cc1 | 21* | -5 | -2 | 3 | 0 | 0 | 0
Cc1ccccc1Cn1cc(COC(=O)Nc2ccc(F)cc2)nn1 | 10 | -5 | -3 | 1 | 0 | . | .
CC(C)(C)CCNc1nc(-c2ccccn2)nnc1-c1ccccc1 | -3 | 1 | 1 | -3 | . | . | .
c1ccc(NC2=Nc3cccc4cccc2c34)cc1 | -7 | -54 | -46 | -1 | 0 | . | .
C[C@@H]1CN([C@H](C)CO)S(=O)(=O)c2ccc(C#Cc3cccc(F)c3)cc2O[C@@H]1CN(C)C(=O)CN1CCOCC1 | -16 | -19 | -12 | -2 | 0 | . | .
O=C(COC(=O)c1c2c(nc3ccccc13)CCCC2)Nc1ccc2c(c1)OCO2 | 24* | 0 | 6 | 8 | -1 | 3 | 1

Source: PubChem BioAssay (The Scripps Research Institute Molecular Screening Center)
